Shown is part of a subset that was picked to be rich in hits.
VCAM1 pot: potentiators of TNFa-induced VCAM1 expression, primary screen, imaging, HUVEC, TNFa stimulus, immunofluorescence | HUVEC TNFa-stimulated VCAM-1 immunofluorescence, high-content imaging; scaled per plate to unstimulated/TNFa-only wells | activation, % at 2 µM | 93,000 compounds, 0.19% hits | AID 808, 2007;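 active = activation above the screen mean plus 3 SD, with well images confirming the hit on visual review, cut at about 28% in these data, passing the limit was not always enough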;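 note: signal is the number of cytoplasmic VCAM-1 stained grains per positive cell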
VCAM1 pot confirm: potentiators of TNFa-induced VCAM1 expression, confirmation, imaging, HUVEC, triplicate retest | shares compounds with VCAM1 pot | HUVEC TNFa-stimulated VCAM-1 immunofluorescence imaging | activation, % at 2 µM | 230 tested, under 10 active | AID 1034, 2008;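 active = activation above 30% in triplicate retests at 2 µM, then confirmed by visual review of the well images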;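 note: scaled per plate between unstimulated and TNFa-stimulated DMSO control wells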
An asterisk follows results filed as active.

How did Cc1ccc(-c2nc3ccccc3c(=O)n2-c2nccs2)cc1 do in these assays?
VCAM1 pot: 55.9*; VCAM1 pot confirm: -17.4

Results for CC(Cc1ccccc1)NC(=O)NC(C)Cc1ccccc1 (configuration not stated) ?
VCAM1 pot: 33.1*; VCAM1 pot confirm: -16.4

What do the screens show for `CCCCC(=O)C1C(=O)NC(=O)NC1=O`?
VCAM1 pot: 5.4

What do the screens show for `CS(=O)(=O)N1CCCC(C(=O)N2CCC3(CC2)OCCO3)C1` (configuration not stated)?
VCAM1 pot: -0.7

What do the screens show for `C=CCn1c(O)c(C(C)=NCc2cc(OC)cc(OC)c2)c(=O)[nH]c1=O`?
VCAM1 pot: -6.9

Results for Cc1cc(C)c(NC2=NCCCS2)c(C)c1 ?
VCAM1 pot: 13.5

Results for CCC12CN3CCN(CC(C3)/C1=N\O)C2 ?
VCAM1 pot: 8.1

What do the screens show for `CC1CCC(NCC(O)c2ccccc2)CC1` (configuration not stated)?
VCAM1 pot: 15.9

What do the screens show for `CCOC(=O)c1[nH]c(C)c(C(=O)N2CCC3(CC2)OCCO3)c1C`?
VCAM1 pot: 116.7*; VCAM1 pot confirm: -9.3

How did Cc1ccc(C2(O)CC(C)N(C)CC2C)cc1 (configuration not stated) do in these assays?
VCAM1 pot: -7.1

Results for CC1CN=C(Nc2ccc(N(C)C)cc2)S1 (configuration not stated) ?
VCAM1 pot: 9.9

What do the screens show for `O=C1CN(C(=O)CN2CCCCC2)C(c2ccccc2)c2cc(Br)ccc2N1` (configuration not stated)?
VCAM1 pot: -45.7

Results for O=C(Nc1ccccc1OC(=O)N1CCOCC1)N1CCOCC1 ?
VCAM1 pot: -36.8

Results for COC(=O)c1cc2c(s1)=NC=NP=2(N1CCOCC1)N1CCOCC1 ?
VCAM1 pot: -7.9

What do the screens show for `CCOP(=S)(OCC)c1ccc(N(C)C)cc1`?
VCAM1 pot: 10.0

Results for Cc1cc(C=O)c(C)n1CC1CCCO1 (configuration not stated) ?
VCAM1 pot: 2.3

How did COc1ccc(Cl)cc1NC1=NCC(C)S1 (configuration not stated) do in these assays?
VCAM1 pot: -0.2

Results for COc1ccc(OP(=O)(Nc2ccccc2)Nc2ccccc2)cc1 ?
VCAM1 pot: 5.4

Results for C/C(Cl)=C/CC1(CN2CCCC2=O)C(=O)NC(=O)NC1=O ?
VCAM1 pot: 106.0*; VCAM1 pot confirm: -14.9

Results for Cc1occc1C(=O)N1CCC2(CC1)OCCO2 ?
VCAM1 pot: -4.7

Compound activity (PubChem BioAssay)
